# Shown are actives, neighbours in structure and some others; about 4.5% of the full set was active somewhere.
# GAA850 FXN act: activators of GAA850 frataxin (FXN) promoter. HEK293 lucGAA850 FXN promoter luciferase reporter, 24 h; percent of 10 µM SAHA response. activation, % at 6 µM. hit rate 0.56% among 360,000. AID 540364;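 active = activation above the average of all compounds screened plus 3 SD, cutoff fixed separately per campaign, cut at about 7.5% in these data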;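 also: 0% = DMSO wells and 100% = 10 µM SAHA wells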
# hcDAF-12 act: activates DAF-12 receptor from parasite H. contortus; HEK293 hcDAF-12 lit1-tk-luc reporter, luminescence; 0% DMSO, 100% Δ7-dafachronic acid; activation, % at 6.8 µM; hit rate 1.4% among 370,000; AID 652067;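 active = activation above the mean of all tested compounds plus 3 SD, cut at about 5.5% in these data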;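 also: 100% = response to 3 µM Δ7-dafachronic acid high control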
# DAX1 inh-1: inhibits human nuclear receptor DAX1. P51843. HEK293 Gal4-DAX1 luciferase reporter, luminescence. inhibition, % at 6.75 µM. hit rate 0.99% among 340,000. AID 504766;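 active = inhibition above the mean over all tested compounds plus 3 SD, cut at about 4.2% in these data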;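 also: 0% = DAX1-transfected cells with DMSO and 100% = empty-vector control cells with DMSO; inhibition shows as a rise in luminescence from relieved DAX1 repression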
# Target sequence (P51843 207-470 limits assumed): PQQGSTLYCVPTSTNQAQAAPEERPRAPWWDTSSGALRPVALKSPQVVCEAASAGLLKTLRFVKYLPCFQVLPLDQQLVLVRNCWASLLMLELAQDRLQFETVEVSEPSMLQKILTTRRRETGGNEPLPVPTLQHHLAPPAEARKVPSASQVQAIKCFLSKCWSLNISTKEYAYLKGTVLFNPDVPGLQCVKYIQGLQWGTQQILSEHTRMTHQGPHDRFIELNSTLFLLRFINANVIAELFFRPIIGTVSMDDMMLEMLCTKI
# hgDAF12 agonist: agonists of H. glycines DAF-12 nuclear receptor; HEK293 GAL4-hgDAF12 UAS-luciferase reporter, agonist luminescence; normalized to butyrate control; activation, % at 6.8 µM; hit rate 1.8% among 370,000; AID 687014;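 active = activation above a cutoff set at the mean of all screened compounds plus 3 SD, cut at about 10% in these data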;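 also: 0% = DMSO wells and 100% = sodium butyrate wells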
# DAX1 inh-2: blocks DAX1 repression of SF-1 activated StAR promoter. hit rate 1.1% among 370,000. HEK293T StAR-luciferase reporter, SF-1/DAX-1 repression relief. AID 652010. inhibition, % at 6.8 µM;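 active = inhibition above the mean over all tested compounds plus 3 SD, cut at about 3.6% in these data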;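 also: 0% = DAX-1 cells with DMSO and 100% = cells lacking DAX-1 with DMSO; higher inhibition means more luminescence from relief of DAX-1 repression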
# ssDAF-12 act: S. stercoralis DAF-12 activation, primary screen; HEK293 ssDAF-12/GRIP1 lit1-tk-luc reporter, luminescence; % of 3 µM dafachronic acid response; activation, % at 6.8 µM; hit rate 1% among 370,000; AID 652126;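 active = activation above the mean over all tested compounds plus 3 SD, cut at about 0.9% in these data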;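 also: 0% = DMSO-only wells and 100% = 3 µM delta7-dafachronic acid wells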
# * marks the source's active call; other numbers are inactive results; / = no result shown.
SMILES,GAA850 FXN act,hcDAF-12 act,DAX1 inh-1,hgDAF12 agonist,DAX1 inh-2,ssDAF-12 act
COC(=O)[C@]12C[C@H](CC(=O)N3CCN(C(=O)c4ccco4)CC3)C(=O)N(Cc3ccco3)C1=C[C@H](COCc1ccccc1)O[C@@H]2C,/,-2,/,-3,0,-1
CC(C)Cn1c(=O)c2sccc2n2c(CCCC(=O)N3CCC(N4CCCCC4)CC3)nnc12,0,-1,2,3,1,-1
CSc1ccc(/C=N/Nc2cccc(C(=O)O)c2)cc1,9.1*,/,-3,/,/,/
O=C(NC1CCS(=O)(=O)C1)Oc1ccccc1 (stereo unspecified),0,0,0,3,0,-1
CC(=O)Nc1cc2c3c(cccc3c1)-c1ccccc1-2,4,2,1,11*,1,0
COc1cc(OC)cc(C(=O)NC(=S)NNC(=O)c2cnccn2)c1,2,-1,1,1,0,-2
O=C(CSc1nc2[nH]ncc2c(=O)[nH]1)Nc1nccs1,/,2,/,-1,0,7.5*
COC(=O)[C@@]12C[C@@H](CC(=O)NCc3ccccc3)C(=O)N(CCc3ccc(OC)c(OC)c3)C1=CCC(C)(C)C2,/,-2,/,-3,-1,-1
O=C(N/N=C/c1ccc([N+](=O)[O-])o1)c1ccccc1NS(=O)(=O)c1cccs1,1,-2,3,-6,-1,-2
CC1=CC(=O)C(C(C)C)=C/C1=N\OC(=O)c1cccc2nc(C)oc12,1,5.7*,1,-2,0,0
CCN(C(=O)COC(=O)c1cnc(C)cn1)C1CCS(=O)(=O)C1 (stereo unspecified),-1,1,0,2,-1,-1
CCc1ccc(/C(C)=N/NC(=O)c2ccc(-n3cnnn3)cc2)cc1,2,-1,0,2,-1,-1
C=CC[C@@H](CC(=O)N(CCO)Cc1ccccc1)C(=O)NC[C@H](OC(=O)[C@@H](CC=C)Cc1ccc(F)cc1)c1ccccc1,-9,-3,-3,-6,-2,-2
CCOC(=O)c1c(NC(=O)c2ccc(N3C(=O)C4C5C=CC(C5)C4C3=O)cc2)sc2c1CCCC2 (stereo unspecified),-1,1,0,-1,0,-2
O=C(Nc1nc2ccc(Cl)cc2s1)[C@@H]1CCCN1C(=O)c1cccs1,4,5.7*,1,10,1,0
CC(C)=CCC/C(C)=C/C[C@]12C[C@H](C(=O)O)N(C(=O)OC(C)(C)C)[C@@H]1N(C(=O)OC(C)(C)C)c1ccccc12,/,2,/,-4,/,-1
CC(=O)Nc1ccc2nc(-c3ccc(Br)o3)[nH]c2c1,4,2,-1,11*,1,0
Cc1ccc(/C(O)=C2\C(=O)C(=O)N(C)C2c2ccccc2[N+](=O)[O-])cc1 (stereo unspecified),2,5,4,2,0,0
NS(=O)(=O)c1ccc2nc(NC(=O)CS(=O)(=O)c3ccccc3)sc2c1,-1,0,0,2,0,0
O=C(O)CSc1ccc2ccccc2n1,1,0,1,0,1,-1
CC(=O)c1ccc(NC(=S)N2CCN(CCO)CC2)cc1,2,-1,4.8*,0,0,-1
Cc1ccc(S(=O)(=O)N[C@@H](CC(C)C)C(=O)N2CCC(C(=O)N[C@@H](Cc3ccccc3)C(=O)O)CC2)cc1,-1,0,6.9*,0,0,-1
Cc1ccc(CNC(=O)c2cccc(OCc3c(C)noc3C)c2)cc1,-1,-2,6.8*,2,-1,-1
Cn1c(N)c(C(=O)CN2CCN(S(=O)(=O)c3ccccc3C#N)CC2)c(=O)n(C)c1=O,-1,-2,0,-2,-1,-1
Cc1ccc(S(=O)(=O)N2C[C@H]3[C@H]4C(=O)N(c5ccccc5)C(=O)[C@H]4CC(=O)[C@H]3[C@@H]2c2cccc3ccccc23)cc1,/,2,/,3,4.3*,0
SMILES,GAA850 FXN act,hcDAF-12 act,DAX1 inh-1,hgDAF12 agonist,DAX1 inh-2,ssDAF-12 act
O=C(N/N=C/c1cccs1)c1cc(-c2ccc3ccccc3c2)n[nH]1,5,2,2,11*,1,0
N/C(=N\OC(=O)C12CC3CC(CC(C3)C1)C2)c1ccccn1,7,4,1,11*,2,-1
CCc1nnc(NC(=O)CSc2ccc(-c3ccc(C)cc3)nn2)s1,3,3,0,4,2,-2
Cc1cc2nccc(-c3ccccn3)n2n1,0,2,1,-2,0,-2
Cc1ccc(S(=O)(=O)CCC(=O)Nc2cccc([N+](=O)[O-])c2)cc1,0,0,7.3*,2,0,-1
COCCOC(=O)c1[nH]c2c(c1C)C(=O)C(C(=O)OC)C(C)C2 (stereo unspecified),5,3,3,10*,3,0
